Laboratory results taken from PubChem BioAssay (Tox21).
Inconclusive results are not listed. Where a call stands in place of a potency, no number is given. Where a structure was tested more than once in an assay, its records may differ in their call. Calls of active or inactive are those of the source. Unless noted, the call rests on the fitted dose curve; in most records, active means well fitted curve in the direction sought with a large enough effect in the repeat runs; inconclusive means weak or mixed curves; inactive means no such curve, though single readings can be large; an effect the other way counts as inactive or inconclusive.

How the values were obtained:
[1] = qHTS assay to identify small molecule agonists of the estrogen receptor alpha (ER-alpha) signaling pathway in the presence of an antagonist - cell viability counter screen (AID 1259386);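 further: series mostly up to about 92 µM; cells exposed to compounds for 22 h at 37 °C before the viability read; nearly all actives have a fitted effect of over 30% in size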
How it was run: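 Using estrogen-depleted VM7Luc4E2 cells, the 15-concentration compound series was applied together with 10.0nM ICI-182,780 and incubated 22hr at 37C/5% CO2. Cell viability was then scored by CellTiter-Fluor.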

[2] = target: Progesterone receptor (Homo sapiens) (UniProt P06401); assay: qHTS assay to identify small molecule agonists of the progesterone receptor (PR) signaling pathway (AID 1346784; calls by dose curve; further: nearly all actives have a fitted effect of over 30% in size)
How it was run: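 PR-UAS-bla HEK 293T cells (beta-lactamase reporter under UAS) in 2% charcoal-stripped FBS, dosed with 23 nL compound after 6 hr, incubated 16hr at 37C. LiveBLAzer B/G FRET substrate added, fluorescence read after 2 hours.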

[3] = target: Progesterone receptor (Homo sapiens) (UniProt P06401); assay: qHTS assay to identify small molecule antagonists of the progesterone receptor (PR) signaling pathway (AID 1346795; active means well fitted inhibition curve with a large enough effect in the signal ratio in the repeat runs, not every such curve was filed as active; the % refers to the signal ratio)
How it was run: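 PR-UAS-bla HEK293T cells with beta-lactamase reporter under UAS control, in 2% charcoal-stripped FBS, treated with compounds plus 1 nM promegestone (R5020, final) for 16 hr at 37C. Read-out: FRET beta-lactamase substrate fluorescence after 2 hr at room temperature.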

[4] = qHTS assay to identify small molecule antagonists of the progesterone receptor (PR) signaling pathway - cell viability counter screen (AID 1346798); further: series mostly up to about 92 µM; nearly all actives have a fitted effect of over 50% in size
How it was run: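 PR-UAS-bla HEK293T cells, 3,000/well in 2% charcoal-stripped FBS medium, dosed with compounds plus R5020 agonist and incubated 16 h at 37C. Viability then measured in the same wells by CellTiter-Glo luminescence after 30 min at RT.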

[5] = qHTS assay to identify small molecule antagonists of the TGF-beta/Smad signaling pathway - cell viability counter screen (AID 1346824); further: nearly all actives have a fitted effect of over 50% in size
How it was run: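 Cytotoxicity counter-screen run in the same wells as the beta-lactamase Smad reporter read: CellTiter-Glo luminescence after 30 min at room temperature. HEK 293T SBE-bla cells had 5 hr compound exposure at 37 C with TGF-beta1 (0.25 ng/mL stock).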

[6] = qHTS assay to identify small molecule agonists of the TGF-beta/Smad signaling pathway - cell viability counter screen (AID 1346829); further: top concentration of the series differs between compounds; nearly all actives have a fitted effect of over 45% in size
How it was run: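 Compound-treated SBE-bla HEK 293T cells (5 hr, 37 C) were assessed for viability with CellTiter-Glo in parallel with the reporter read.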

[7] = target: Thyrotropin-releasing hormone receptor (Homo sapiens) (UniProt P34981); assay: qHTS assay to identify small molecule antagonists of the thyrotropin-releasing hormone receptor (TRHR) signaling pathway (AID 1346877; active means well fitted inhibition curve with a large enough effect in the repeat runs, not every such curve was filed as active; further: series mostly up to about 51 µM)
How it was run: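 Calcium signal in dye-loaded TRHR/HEK293 cells; compounds added 5 min before TRH (1 nM final); fluorescence monitored 3 min at 1 s steps.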

[8] = Human pregnane X receptor (PXR) small molecule agonists, qHTS cell viability counter screen (AID 1346977); further: nearly all actives have a fitted effect of over 50% in size
How it was run: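 PXR-Luc HepG2 cells (2,000/well, 5% charcoal-stripped FBS) preincubated 5 hr, then exposed to compounds 24 hr at 37 C. Viability read in the same wells by CellTiter-Fluor fluorescence, reagent added at 23 hr, 1 hr incubation.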

[9] = Caspase-3/7 induction in HepG2 cells by small molecules, qHTS assay (AID 1346978); further: nearly all actives have a fitted effect of over 15% in size
How it was run: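 Caspase-3/7 induction was measured by Caspase-Glo 3/7 luminescence (30 min, room temperature) after a 17 hr compound exposure of wild-type HepG2 cells seeded at 2,000 per well and pre-incubated 5 hr.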

[10] = Caspase-3/7 induction in CHO-K1 cells by small molecules, qHTS cell viability counter screen (AID 1346979); further: nearly all actives have a fitted effect of over 35% in size
How it was run: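 Wild-type CHO-K1 cells (1,500/well) treated with compound after 5 h plating; after 16 h at 37C, viability read as CellTiter-Fluor fluorescence following 1 h reagent incubation, in the same wells as the caspase read.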

[11] = Caspase-3/7 induction in CHO-K1 cells by small molecules, qHTS assay (AID 1346980); further: nearly all actives have a fitted effect of over 15% in size
How it was run: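 Luminescent Caspase-Glo 3/7 read (30min, room temperature) quantified apoptosis induction. Cells were wild-type CHO-K1, treated with compound for 17hr at 37 C and 5% CO2.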

[12] = Caspase-3/7 induction in HepG2 cells by small molecules, qHTS cell viability counter screen (AID 1346981); further: series mostly up to about 92 µM; nearly all actives have a fitted effect of over 30% in size
How it was run: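 After a 5-hr attachment period at 37 C and 5% CO2, wild-type HepG2 cells received compounds in DMSO. Sixteen hours later CellTiter-Fluor was dispensed and the fluorescent signal quantified after a further hour.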

[13] = target: Nuclear receptor subfamily 1 group I member 2 (Homo sapiens) (UniProt O75469); assay: Human pregnane X receptor (PXR) small molecule agonists, qHTS assay (AID 1346982); further: nearly all actives have a fitted effect of over 35% in size
How it was run: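 Tox21 qHTS; PXR-Luc HepG2; compounds pinned from DMSO; 24 hr, 37 C; ONE-Glo luciferase detection, 30 min room temperature.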

[14] = qHTS assay to identify small molecule agonists of the progesterone receptor (PR) signaling pathway - cell viability counter screen (AID 1346799; calls by dose curve; further: nearly all actives have a fitted effect of over 45% in size)
How it was run: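 Counter screen in the PR-UAS-bla HEK293T wells (2% charcoal-stripped FBS, 16 h compound exposure at 37 C) after the bla read. CellTiter-Glo added, 30 min at room temperature, luminescence read as cell viability.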

[15] = qHTS assay to identify small molecule agonists of the TGF-beta/Smad signaling pathway (AID 1346859; active means well fitted activation curve with a large enough effect in the signal ratio in the repeat runs, not every such curve was filed as active; the % refers to the signal ratio; further: series mostly up to about 77 µM)
How it was run: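 SBE-bla HEK293T cells plated overnight, then compound exposure for 5 h at 37 C. Beta-lactamase reporter read with LiveBLAzer B/G FRET substrate after 2 h at room temperature, fluorescence at 405 nm excitation, 460/530 nm emission.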

[16] = target: Thyrotropin-releasing hormone receptor (Homo sapiens) (UniProt P34981); assay: qHTS assay to identify small molecule agonists of the thyrotropin-releasing hormone receptor (TRHR) signaling pathway (AID 1346891; calls by dose curve; further: series mostly up to about 58 µM)
How it was run: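 HEK293 cells expressing TRHR plated 18 h at 37 C/5% CO2, calcium dye-loaded 2 h at 37 C, then compound added (agonist mode); kinetic calcium fluorescence read 3 min at 1 s intervals; 15 concentrations in triplicate.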

[17] = target: Cytochrome P450 2D6 (Homo sapiens) (UniProt P10635); assay: Cytochrome P450 Family 2 Subfamily D Member 6 (CYP2D6) small molecule antagonists: luciferase reporter qHTS assay (AID 1671196); further: nearly all actives have a fitted effect of over 50% in size; further: potency means the concentration at half of the fitted maximal effect
How it was run: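 Room-temperature luminescent CYP2D6 activity assay: compound preincubated 10 min with enzyme–substrate mix, NADPH-initiated reaction 1 h, detection reagent 20 min before reading.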

[18] = target: Nuclear receptor subfamily 1 group I member 2 (Rattus norvegicus) (UniProt Q9R1A7); assay: Rat pregnane X receptor (rPXR) activation by small molecules, qHTS assay (AID 1346983); conditions: rPXR luciferase reporter cells, One-Glo luminescence, 24 h; stronger effect = higher value; further: nearly all actives have a fitted effect of over 20% in size
How it was run: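 Luminescent readout (One-Glo luciferase, 30 min room temperature) followed 24 hr compound treatment at 37 C of rPXR cells plated 2,000 per well and preincubated 5hr; qHTS format with compounds delivered in DMSO.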

[19] = target: Nuclear receptor subfamily 1 group I member 2 (Homo sapiens) (UniProt O75469); assay: CYP3A4 induction through human pregnane X receptor (PXR) by small molecules, qHTS assay (AID 1346984); further: nearly all actives have a fitted effect of over 40% in size
How it was run: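 Cells (DPX-2; HepG2 with PXR element plus CYP3A4-promoter luciferase) settled 5hr, then were treated 24hr at 37C. A 3hr, 3uM-final Luciferin-IPA step preceded luminescence measurement with One-Glo.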

[20] = target: Nuclear receptor subfamily 1 group I member 2 (Homo sapiens) (UniProt O75469); assay: Human pregnane X receptor (PXR) activation by small molecules, qHTS assay (AID 1346985); further: nearly all actives have a fitted effect of over 40% in size
How it was run: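 DPX-2 cells (HepG2 co-transfected with a PXR response element and a CYP3A4-promoter luciferase construct) were seeded at 2,000 per well, rested 5 hr at 37C, then exposed to DMSO-dissolved compounds for 24 hr. Activation was read as luciferase luminescence.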

Chain of Nuclear receptor subfamily 1 group I member 2 (Homo sapiens) (O75469 whole entry, looked up): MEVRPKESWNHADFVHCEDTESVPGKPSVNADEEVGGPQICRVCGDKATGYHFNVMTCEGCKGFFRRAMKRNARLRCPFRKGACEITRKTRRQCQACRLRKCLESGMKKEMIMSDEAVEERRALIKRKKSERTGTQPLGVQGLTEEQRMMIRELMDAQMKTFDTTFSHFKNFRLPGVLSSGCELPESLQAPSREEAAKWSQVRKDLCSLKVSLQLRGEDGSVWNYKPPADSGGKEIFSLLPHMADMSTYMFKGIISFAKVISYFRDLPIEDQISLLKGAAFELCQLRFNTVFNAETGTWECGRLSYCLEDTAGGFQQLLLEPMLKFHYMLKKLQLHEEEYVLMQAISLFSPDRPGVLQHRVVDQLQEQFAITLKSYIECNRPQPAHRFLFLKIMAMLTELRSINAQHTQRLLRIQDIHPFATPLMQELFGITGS
Chain of Progesterone receptor (Homo sapiens) (P06401 whole entry, looked up): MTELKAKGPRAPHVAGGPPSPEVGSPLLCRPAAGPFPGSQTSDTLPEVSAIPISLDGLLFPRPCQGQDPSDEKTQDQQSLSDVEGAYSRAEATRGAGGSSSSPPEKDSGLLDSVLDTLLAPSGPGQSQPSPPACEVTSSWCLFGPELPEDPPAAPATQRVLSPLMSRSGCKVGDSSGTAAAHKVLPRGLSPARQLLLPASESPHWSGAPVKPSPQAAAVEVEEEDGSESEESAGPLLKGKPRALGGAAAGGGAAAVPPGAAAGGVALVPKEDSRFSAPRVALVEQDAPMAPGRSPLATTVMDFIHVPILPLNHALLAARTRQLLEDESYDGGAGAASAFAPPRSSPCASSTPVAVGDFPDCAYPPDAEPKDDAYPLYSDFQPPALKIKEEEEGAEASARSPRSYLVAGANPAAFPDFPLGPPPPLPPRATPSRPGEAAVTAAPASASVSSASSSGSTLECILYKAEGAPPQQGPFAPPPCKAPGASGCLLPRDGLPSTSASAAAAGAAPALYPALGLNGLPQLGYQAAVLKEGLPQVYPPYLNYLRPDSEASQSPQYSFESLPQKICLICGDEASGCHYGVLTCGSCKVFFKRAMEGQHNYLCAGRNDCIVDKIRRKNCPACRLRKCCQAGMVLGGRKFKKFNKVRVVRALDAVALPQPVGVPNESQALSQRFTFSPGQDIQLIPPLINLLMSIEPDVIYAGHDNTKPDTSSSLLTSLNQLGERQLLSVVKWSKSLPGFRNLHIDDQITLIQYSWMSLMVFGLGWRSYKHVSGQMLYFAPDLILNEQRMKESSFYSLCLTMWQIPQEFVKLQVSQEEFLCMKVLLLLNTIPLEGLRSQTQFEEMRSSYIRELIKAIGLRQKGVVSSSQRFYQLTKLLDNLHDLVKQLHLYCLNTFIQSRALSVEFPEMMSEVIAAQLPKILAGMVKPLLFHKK
Chain of Thyrotropin-releasing hormone receptor (Homo sapiens) (P34981 whole entry, looked up): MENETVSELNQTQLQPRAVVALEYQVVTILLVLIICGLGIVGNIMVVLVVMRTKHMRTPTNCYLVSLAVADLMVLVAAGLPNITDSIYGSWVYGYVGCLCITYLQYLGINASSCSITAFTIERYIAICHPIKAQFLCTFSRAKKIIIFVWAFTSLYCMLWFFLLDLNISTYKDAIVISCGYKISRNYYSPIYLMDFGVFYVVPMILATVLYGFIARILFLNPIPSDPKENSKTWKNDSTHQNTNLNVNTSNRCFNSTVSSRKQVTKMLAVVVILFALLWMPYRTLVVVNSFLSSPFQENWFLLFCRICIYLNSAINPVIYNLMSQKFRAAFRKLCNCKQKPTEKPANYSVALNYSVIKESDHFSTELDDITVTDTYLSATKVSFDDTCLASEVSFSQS
Chain of Cytochrome P450 2D6 (Homo sapiens) (P10635 whole entry, looked up): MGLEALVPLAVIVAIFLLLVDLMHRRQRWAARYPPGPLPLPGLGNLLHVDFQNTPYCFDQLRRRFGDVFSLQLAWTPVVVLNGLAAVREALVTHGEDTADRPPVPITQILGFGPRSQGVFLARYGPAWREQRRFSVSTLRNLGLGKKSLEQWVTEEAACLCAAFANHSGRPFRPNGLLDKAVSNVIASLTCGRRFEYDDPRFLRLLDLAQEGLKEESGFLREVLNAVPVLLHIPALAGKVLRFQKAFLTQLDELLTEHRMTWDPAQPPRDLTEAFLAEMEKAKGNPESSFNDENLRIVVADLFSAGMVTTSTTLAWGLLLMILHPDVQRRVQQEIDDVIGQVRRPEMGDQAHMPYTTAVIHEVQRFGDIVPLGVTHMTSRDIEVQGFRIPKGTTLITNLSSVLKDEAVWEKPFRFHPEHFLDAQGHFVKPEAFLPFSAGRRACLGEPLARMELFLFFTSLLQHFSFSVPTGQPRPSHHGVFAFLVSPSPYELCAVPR
Chain of Nuclear receptor subfamily 1 group I member 2 (Rattus norvegicus) (Q9R1A7 whole entry, looked up): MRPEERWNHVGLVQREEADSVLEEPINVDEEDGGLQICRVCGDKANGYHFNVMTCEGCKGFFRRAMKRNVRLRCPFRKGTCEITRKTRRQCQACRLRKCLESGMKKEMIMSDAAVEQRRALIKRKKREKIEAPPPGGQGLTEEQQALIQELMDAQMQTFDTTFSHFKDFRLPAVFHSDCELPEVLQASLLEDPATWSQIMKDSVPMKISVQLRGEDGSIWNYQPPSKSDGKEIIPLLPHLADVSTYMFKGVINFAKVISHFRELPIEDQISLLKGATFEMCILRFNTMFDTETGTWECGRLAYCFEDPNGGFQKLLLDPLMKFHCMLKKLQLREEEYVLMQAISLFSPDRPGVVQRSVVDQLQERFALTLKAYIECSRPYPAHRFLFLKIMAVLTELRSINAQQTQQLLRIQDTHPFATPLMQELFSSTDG

SMILES	Potency [1]	Potency [2]	Potency [3]	Potency [4]	Potency [5]	Potency [6]	Potency [7]	Potency [8]	Potency [9]	Potency [10]	Potency [11]	Potency [12]	Potency [13]	Potency [14]	Potency [15]	outcome [16]	Potency [17]	max activation [18]	Potency [19]	outcome [20]
COC(=O)/C=C\C(=O)OC	inactive	inactive	inactive	inactive	inactive	inactive	inactive	inactive	inactive	inactive	inactive	inactive	inactive	–	–	–	–	–	–	–
C=CC(=O)NCOCCCC	inactive	inactive	inactive	–	inactive	inactive	inactive	inactive	inactive	inactive	inactive	inactive	inactive	inactive	inactive	inactive	16.4 µM (active) and inactive	–	–	–
CC(=O)OC[C@H]1O[C@@](COC(C)=O)(O[C@H]2O[C@H](COC(C)=O)[C@@H](OC(C)=O)[C@H](OC(C)=O)[C@H]2OC(C)=O)[C@@H](OC(C)=O)[C@@H]1OC(C)=O	inactive	inactive	inactive	–	inactive	inactive	inactive	inactive	inactive	inactive	inactive	inactive	inactive	–	inactive	–	inactive	-1.94% (inactive)	inactive	inactive
CCCN(CCC)C(=O)SCC	inactive	inactive	inactive	–	inactive	inactive	–	inactive	inactive	inactive	inactive	inactive	inactive	inactive	–	–	inactive	–	–	–
